Data as given in PMC5540273 (PLoS ONE, 2017).

Each molecule was assayed on SBK1. Conditions: concentration: 1 μM, replicates: in singlicate; n = 1.
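Also: KINOMEscan kinase panel screen.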

| Structure (SMILES) | %Inh [%] |
| --- | --- |
| COc1cccc(C(=O)Nc2cccc(Oc3ccc4nc(NC(=O)C5CC5)cn4n3)c2)c1 | 0 |
| Cc1cccc(NC(=O)Nc2ccc(Oc3ncnc4ccn(C)c34)cc2)c1 | 0 |
| Cc1ccc(S(=O)(=O)Nc2ccc(Nc3nccc(Nc4cccc5[nH]ncc45)n3)cc2)cc1 [GSK581271] | 26 |
| O=C(Nc1ccccc1F)NC1CCN(c2ccnc(Nc3ccc(F)cc3)n2)CC1 [GSK1379800] | 0 |
| Nc1n[nH]c2cnc(-c3ccccc3)cc12 [SB-642124] | 22 |
| c1ccc(-c2n[nH]cc2Nc2ccnc3ccccc23)nc1 [GW694077] | 25 |

Each molecule was assayed on SGK2. Conditions: concentration: 1 μM, replicates: in singlicate; n = 1.

| Structure (SMILES) | %Inh [%] |
| --- | --- |
| CN(c1ccc(NC(=O)Nc2cc(C(F)(F)F)ccc2F)cc1)c1ccnc(Nc2ccc(S(N)(=O)=O)cc2)n1 [GW809893] | 0 |
| Nc1ncnc2c1nc(-c1ccccc1)n2-c1ccccc1 [SKF-97293] | 0 |
| CN1CCN(CCCNc2nccc(-c3c(-c4ccc(F)cc4)nn4cc(C(F)(F)F)ccc34)n2)CC1 [GW621581] | 0 |
| O=C(Nc1cccc(-c2nn3ccccc3c2-c2ccnc(Nc3cccc(C(F)(F)F)c3)n2)c1)c1c(F)cccc1F [GSK292658] | 0 |
| COc1cc(Nc2nccc(N3CCC(NC(=O)Nc4cccc(C(C)=O)c4)C3)n2)cc(OC)c1OC (stereo not drawn) [GSK1379753] | 5 |
| Cl.Cl.NCC(C(=O)Nc1cc(Br)c(-c2ccnc3[nH]ccc23)s1)c1ccccc1 (stereo not drawn) [GSK1269851] | 0 |
| COc1ccc(Nc2nccc(NCCNC(=O)c3cc4ccccc4s3)n2)cc1 [GSK1379896] | 6 |
| Cc1ccc(F)c(C(=O)Nc2cccc(-c3nn4ccccc4c3-c3ccnc(Nc4cccc(F)c4)n3)c2)c1F [GSK361061] | 4 |
| Cl.Cl.NCC(NC(=O)c1cc(-c2ccccc2)c(-c2ccnc3[nH]ccc23)s1)c1ccccc1 (stereo not drawn) [GSK1321561] | 27 |
| Cc1cccc(Nc2nc(N[C@H]3CCNC3)ncc2C(N)=O)c1.Cl [GSK2197149] | 12 |
| COc1cccc(C2=C(Nc3ccc(Cl)c(C(=O)O)c3)C(=O)NC2=O)c1 [SB-390769] | 19 |
| O=C(Nc1cccc(-c2nn3ccccc3c2-c2ccnc(Nc3cccc(F)c3)n2)c1)c1c(F)ccc(F)c1Cl [GSK357952] | 0 |
| COc1cccc(NC(=O)NC2CCN(c3ccnc(Nc4cc(OC)c(OC)c(OC)c4)n3)C2)c1 (stereo not drawn) [GSK1379763] | 0 |
| O=c1[nH]cc(-c2ccc(N3CCOCC3)cc2)c2sc(-c3cn[nH]c3)cc12 [GSK2276055] | 0 |
| CC(C)(C)c1ccc2nccc(Nc3cccc(O)c3)c2c1 [GW856795] | 1 |
| COc1ccc(Nc2nccc(N3CCC(NC(=O)Nc4cccc(OC)c4)C3)n2)cc1 (stereo not drawn) [GSK1379742] | 0 |
| CCS(=O)(=O)c1ccc(OC)c(Nc2nccc(-c3c(-c4cccc(NC(=O)c5c(F)cccc5F)c4)nn4ncccc34)n2)c1 [GSK326180] | 5 |
| CC(C)c1nc(-c2cccc(NS(=O)(=O)c3c(F)cccc3F)c2F)c(-c2ccnc(Nc3ccc(N4CCOCC4)nc3)n2)s1 [GSK2008607] | 9 |
| Fc1ccc(-c2ncn(C3CCNCC3)c2-c2ccnc(Oc3ccc(-c4ccccc4)cc3)n2)cc1 [SB-245391] | 18 |
| O=C(Nc1n[nH]c2cc(-c3ccoc3)ccc12)C1CC1 [SB-738481] | 5 |
| Nc1ncc(-c2cccnc2)c2scc(-c3ccc4c(c3)CCN4C(=O)Cc3ccccc3)c12 [GSK683281] | 0 |
| Nc1ncc(-c2ccc3nccc(-c4ccncc4)c3c2)cc1S(=O)(=O)N1CCOCC1 [GSK1627798] | 0 |
| C[C@@H]1CC[C@@H](C(=O)Nc2ccccc2)CN1c1cc(-c2ccc3c(N)n[nH]c3c2)nc(N)n1 [GSK2286062] | 0 |
| Cn1cc(-c2ccc3c(c2)CCN3C(=O)Cc2cccc(F)c2)c2c(N)ncnc21 [GSK2603358] | 18 |
| Cc1ccc(C(=O)N2CC[C@@H](O)C2)cc1-n1c(C)cc(OCc2ccc(F)cc2F)c(Br)c1=O | 0 |
| CN1CCN(Cc2cccc(-c3ccc4c(Nc5ccc(Oc6ccccc6)cc5)ccnc4c3)c2)CC1 [GW578342] | 0 |
| CN(C)S(=O)(=O)c1cc(-c2ccc3nccc(-c4cccc(S(N)(=O)=O)c4)c3c2)cnc1N [GSK1669921] | 6 |
